{
  "source": "ChEMBL document CHEMBL3988442",
  "about": "“University of Dundee, Small-Polar-MMV Screening Library” (2021)",
  "tested_on": "Leishmania donovani",
  "assay": "Leishmania intramacrophage assay",
  "assay_type": "functional, organism-based",
  "design": "scale not given: in the data most compounds retested in dose-response had high values",
  "note": "Screen size: about 69,000 compounds; about 1,000 (1.4%) showed an effect of 50% or more. Shown is part of a subset that was picked to be rich in strong results.",
  "data": [
    {"smiles": "COc1cc2nc(NCCNS(C)(=O)=O)cc(C)c2cc1OC", "values": [
      {"measurement": "Percent Effect", "setting": "30.3 µM, […]", "value": -28.24, "unit": "%"}
    ]},
    {"smiles": "O=C(O)C(F)(F)F.O=C(O)C(F)(F)F.c1csc(CN2CCCC3(COCCN(Cc4c[nH]nn4)C3)C2)c1", "note": "(configuration not stated)", "values": [
      {"measurement": "Percent Effect", "setting": "30.3 µM, […]", "value": 14.23, "unit": "%"}
    ]},
    {"smiles": "Cc1ccccc1C1(C(=O)N2CCOC(C)C2)CCOCC1", "note": "(configuration not stated)", "values": [
      {"measurement": "Percent Effect", "setting": "30.3 µM, […]", "value": -3.571, "unit": "%"}
    ]},
    {"smiles": "Cc1nc(CN(C)C2CCN(Cc3ccc(C(N)=O)cc3)C2)no1", "note": "(configuration not stated)", "values": [
      {"measurement": "Percent Effect", "setting": "30 µM", "value": 31.74, "unit": "%"}
    ]},
    {"smiles": "Cc1cccc(S(=O)(=O)NC(=O)CN(C)Cc2ccccc2)c1", "values": [
      {"measurement": "Percent Effect", "setting": "30.3 µM, […]", "value": 14.38, "unit": "%"}
    ]},
    {"smiles": "Cc1ccccc1[C@@H]1CN(Cc2ccc(C(F)(F)F)nc2)C[C@H]1C(=O)O", "values": [
      {"measurement": "Percent Effect", "setting": "30.3 µM, […]", "value": 13.27, "unit": "%"}
    ]},
    {"smiles": "Fc1ccc(OCCNC2CCN(Cc3ccncc3)CC2)c(F)c1", "values": [
      {"measurement": "Percent Effect", "setting": "30.3 µM, […]", "value": 39.31, "unit": "%"}
    ]},
    {"smiles": "Fc1ccc(OCCNC2CCN(Cc3ccccn3)CC2)c(F)c1", "values": [
      {"measurement": "Percent Effect", "setting": "30.3 µM, […]", "value": 52.55, "unit": "%"}
    ]},
    {"smiles": "N#Cc1ccc(NC2CCN(Cc3ccccn3)CC2)c(F)c1", "values": [
      {"measurement": "Percent Effect", "setting": "30.3 µM, […]", "value": -12.41, "unit": "%"}
    ]},
    {"smiles": "CCN1CCN(CC(O)c2ccc(OC(F)(F)F)cc2)CC1", "note": "(configuration not stated)", "values": [
      {"measurement": "Percent Effect", "setting": "30 µM, 30.03 µM", "value": 18.61, "unit": "%"}
    ]},
    {"smiles": "O=C1CC2(CCN(C(=O)C3CCCCC3)C2)Nc2ccccc2N1", "note": "(configuration not stated)", "values": [
      {"measurement": "Percent Effect", "setting": "30.3 µM, […]", "value": 29.44, "unit": "%"}
    ]},
    {"smiles": "Cc1nc(CO[C@H]2CN(C(=O)c3cnoc3C)[C@@H]3COC[C@H]23)cs1.O=C(O)C(F)(F)F", "values": [
      {"measurement": "Percent Effect", "setting": "30.3 µM, […]", "value": 6.994, "unit": "%"}
    ]},
    {"smiles": "CCOCC(O)CN1CCN(C(=O)c2cc(C)ccc2F)CC1", "note": "(configuration not stated)", "values": [
      {"measurement": "Percent Effect", "setting": "30 µM", "value": -8.817, "unit": "%"}
    ]},
    {"smiles": "COCCOCC(=O)NC(C#N)c1cccc(Cl)c1Cl", "note": "(configuration not stated)", "values": [
      {"measurement": "Percent Effect", "setting": "30.3 µM, […]", "value": -18.55, "unit": "%"}
    ]},
    {"smiles": "CCOCC1c2c(ncn2C(C)C)CCN1C(=O)C1CC1", "note": "(configuration not stated)", "values": [
      {"measurement": "Percent Effect", "setting": "30.3 µM, […]", "value": 23.55, "unit": "%"}
    ]},
    {"smiles": "c1cc(-c2ccc3c(c2)CCC32CCN(c3nncs3)CC2)co1", "values": [
      {"measurement": "Percent Effect", "setting": "30.3 µM, […]", "value": -6.512, "unit": "%"}
    ]},
    {"smiles": "CN(C)CC(=O)N1CCC2(CCc3ccc(-c4ccncc4)cc32)CC1.O=C(O)C(F)(F)F.O=C(O)C(F)(F)F", "values": [
      {"measurement": "Percent Effect", "setting": "30.3 µM, […]", "value": 33.01, "unit": "%"}
    ]},
    {"smiles": "Cc1ccc2c(c1)C1(CC2)CCN(c2nncs2)CC1", "values": [
      {"measurement": "Percent Effect", "setting": "30 µM, 30.03 µM", "value": 8.524, "unit": "%"}
    ]},
    {"smiles": "O=C(O)C(F)(F)F.c1cncc(-c2ccc3c(c2)C2(CC3)CCN(c3nncs3)CC2)c1", "values": [
      {"measurement": "Percent Effect", "setting": "30 µM, 30.03 µM", "value": 47.88, "unit": "%"}
    ]},
    {"smiles": "c1cc(-c2ccc3c(c2)C2(CC3)CCN(c3nncs3)CC2)ccn1", "values": [
      {"measurement": "Percent Effect", "setting": "30.3 µM, […]", "value": 59.16, "unit": "%"}
    ]},
    {"smiles": "O=C(O)C(F)(F)F.c1cc(-c2ccc3c(c2)CCC32CCN(c3nncs3)CC2)ccn1", "values": [
      {"measurement": "Percent Effect", "setting": "30.3 µM, […]", "value": 73.19, "unit": "%"}
    ]},
    {"smiles": "O=C(O)C(F)(F)F.O=C1CC2(CCCCN2CC2CC2)CN1c1ccccc1", "note": "(configuration not stated)", "values": [
      {"measurement": "Percent Effect", "setting": "30.3 µM, […]", "value": 20.41, "unit": "%"}
    ]},
    {"smiles": "Cc1c(CNCc2nn(-c3ccccc3)c3c2CCC3)cc(C#N)n1C", "values": [
      {"measurement": "Percent Effect", "setting": "30.3 µM, […]", "value": 49.86, "unit": "%"}
    ]},
    {"smiles": "O=C(Cc1nc(-c2ccncc2)n[nH]1)N1CCOCC1", "values": [
      {"measurement": "Percent Effect", "setting": "30.3 µM, […]", "value": -34.22, "unit": "%"}
    ]},
    {"smiles": "CCCn1nnnc1CN1Cc2ccccc2CC1c1nnc(C)o1", "note": "(configuration not stated)", "values": [
      {"measurement": "Percent Effect", "setting": "30.3 µM, […]", "value": 14.94, "unit": "%"}
    ]},
    {"smiles": "Cn1ccc(NC(=O)Cc2ccccc2F)n1", "values": [
      {"measurement": "Percent Effect", "setting": "30.3 µM, […]", "value": -10.05, "unit": "%"}
    ]},
    {"smiles": "Cc1cccc(-n2cnnc2CCCN2CCOCC2)c1", "values": [
      {"measurement": "Percent Effect", "setting": "30.3 µM, […]", "value": 22.56, "unit": "%"}
    ]},
    {"smiles": "Cc1noc([C@H]2C[C@H]3CN(C(=O)C4CCOCC4)CC[C@@H]3O2)n1", "values": [
      {"measurement": "Percent Effect", "setting": "30.3 µM, […]", "value": 60.92, "unit": "%"}
    ]},
    {"smiles": "CCC(Nc1nc(C)nc2onc(C)c12)c1nc(C)c(C)s1", "note": "(configuration not stated)", "values": [
      {"measurement": "Percent Effect", "setting": "30.3 µM, […]", "value": 15.33, "unit": "%"}
    ]},
    {"smiles": "OC(CNCCn1cccn1)c1cccc(Br)c1", "note": "(configuration not stated)", "values": [
      {"measurement": "Percent Effect", "setting": "30 µM", "value": 1.273, "unit": "%"}
    ]},
    {"smiles": "CC(C1CC1)N(C(=O)CNc1ccc(C#N)cc1)C1CC1", "note": "(configuration not stated)", "values": [
      {"measurement": "Percent Effect", "setting": "30.3 µM, […]", "value": 26.89, "unit": "%"}
    ]},
    {"smiles": "COc1cc(C#N)ccc1OC12CCCN(CC1)C2", "note": "(configuration not stated)", "values": [
      {"measurement": "Percent Effect", "setting": "30.3 µM, […]", "value": 20.92, "unit": "%"}
    ]},
    {"smiles": "O=C(NCCNc1ncccn1)N1CCCC1c1ccc(F)cc1", "note": "(configuration not stated)", "values": [
      {"measurement": "Percent Effect", "setting": "30.3 µM, […]", "value": 15.04, "unit": "%"}
    ]},
    {"smiles": "Cc1ncoc1C(=O)N1CCOC(CCCC(C)C)C1", "note": "(configuration not stated)", "values": [
      {"measurement": "Percent Effect", "setting": "30.3 µM, […]", "value": -28.53, "unit": "%"}
    ]},
    {"smiles": "COc1ccc(CN2C[C@@H](CN(C)C)[C@@H](CO)C2)cc1OC", "values": [
      {"measurement": "Percent Effect", "setting": "30.3 µM, […]", "value": 51.5, "unit": "%"}
    ]},
    {"smiles": "COCCN1CCCCC12CC(=O)N(c1cccc(C#N)c1)C2.O=C(O)C(F)(F)F", "note": "(configuration not stated)", "values": [
      {"measurement": "Percent Effect", "setting": "30.3 µM, […]", "value": 50.28, "unit": "%"}
    ]},
    {"smiles": "COc1ncccc1C(=O)N1CCC2(CC1)CC(OC)CO2.O=C(O)C(F)(F)F", "note": "(configuration not stated)", "values": [
      {"measurement": "Percent Effect", "setting": "30.3 µM, […]", "value": 56.73, "unit": "%"}
    ]},
    {"smiles": "CC(C)CN(Cc1ccsc1)C(=O)CCCn1cncn1", "values": [
      {"measurement": "Percent Effect", "setting": "30.3 µM, […]", "value": 40.23, "unit": "%"}
    ]},
    {"smiles": "CC(C#N)CNC(=O)Nc1ccc(Br)cc1", "note": "(configuration not stated)", "values": [
      {"measurement": "Percent Effect", "setting": "30.3 µM, […]", "value": 6.996, "unit": "%"}
    ]},
    {"smiles": "Cc1nccn1CCN(C)c1nc(-c2cccnc2)nc2c1CCNC2", "values": [
      {"measurement": "Percent Effect", "setting": "30.3 µM, […]", "value": 20.05, "unit": "%"}
    ]},
    {"smiles": "Cc1[nH]c2ccccc2c1CCNc1ncnc2c1CCNCC2", "values": [
      {"measurement": "Percent Effect", "setting": "30.3 µM, […]", "value": 16.03, "unit": "%"}
    ]},
    {"smiles": "O=C(Nc1cccc(N2CCN(CC3CC3)CC2)c1)C1CCCO1", "note": "(configuration not stated)", "values": [
      {"measurement": "Percent Effect", "setting": "30.3 µM, […]", "value": 25.21, "unit": "%"}
    ]},
    {"smiles": "COC(C)(C)CC(C)NCc1cc(-c2ccco2)on1", "note": "(configuration not stated)", "values": [
      {"measurement": "Percent Effect", "setting": "30.3 µM, […]", "value": -19.81, "unit": "%"}
    ]},
    {"smiles": "COCC1c2c(cnn2C)CCN1C(=O)c1cc(C)on1.O=C(O)C(F)(F)F", "note": "(configuration not stated)", "values": [
      {"measurement": "Percent Effect", "setting": "30.3 µM, […]", "value": 13.09, "unit": "%"}
    ]},
    {"smiles": "COCCCN1CC2(CCCCN2C(C)=O)CC1=O", "note": "(configuration not stated)", "values": [
      {"measurement": "Percent Effect", "setting": "30.3 µM, […]", "value": 13.42, "unit": "%"}
    ]},
    {"smiles": "CC(C)CNc1nc2c(cc1C(=O)NCC1CC1)CCNCC2", "values": [
      {"measurement": "Percent Effect", "setting": "30.3 µM, […]", "value": 79, "unit": "%"}
    ]},
    {"smiles": "CCc1nnc2n1CCN(C(=O)c1ccc(-c3ccco3)[nH]c1=O)C2", "values": [
      {"measurement": "Percent Effect", "setting": "30 µM", "value": 4.718, "unit": "%"}
    ]}
  ]
}
